# Laboratory results as given in PMC7862700, “An all-to-all approach to the identification of sequence-specific readers for epigenetic DNA modifications on cytosine”.
# What was measured:
# Assay in all cases: DAPPL (digital affinity profiling via proximity ligation, sequencing); 10 mM Tris-HCl pH 7.5, 50 mM NaCl, 1 mM DTT, 4% glycerol, room temperature, 30 min; GST-TFs on glutathione beads, 16-mer random dsDNA library, 0.1% formaldehyde crosslink after washing; high values mean tight binding
# FEV = target: T1, FEV (Homo sapiens, UniProt Q99581 1-238); settings: protein: recombinant; tags: N-terminal GST; dsDNA, one strand shown
# T1 sequence: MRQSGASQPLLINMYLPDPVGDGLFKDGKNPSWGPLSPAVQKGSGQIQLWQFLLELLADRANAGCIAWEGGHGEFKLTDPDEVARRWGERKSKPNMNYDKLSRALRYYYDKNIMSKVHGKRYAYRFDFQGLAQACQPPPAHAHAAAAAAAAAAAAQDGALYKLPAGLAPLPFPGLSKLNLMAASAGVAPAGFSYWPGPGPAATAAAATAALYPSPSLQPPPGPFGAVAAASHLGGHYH
# In short: (§1)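 Human transcription factors carrying a GST fusion were produced in yeast, bound to glutathione beads, tagged with DNA barcodes and pooled together with a tag-only sample. Each pool was held with 200 nmole of a random double-stranded 16-mer DNA library in Tris/NaCl/DTT/glycerol buffer for 30 min at room temperature, then washed, crosslinked in 0.1% formaldehyde, proximity-ligated with BsaI/T4 ligase (1 h, 37 °C), PCR-amplified and sequenced on an Illumina NextSeq500. Binding signal is the read frequency of each hexamer for a given factor divided by its frequency in the tag-only sample.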
# ETV5 = ETV5 (Homo sapiens, UniProt P41161 1-510); settings: protein: recombinant; tags: N-terminal GST; dsDNA, one strand shown
# Sequence of ETV5 (P41161 whole entry): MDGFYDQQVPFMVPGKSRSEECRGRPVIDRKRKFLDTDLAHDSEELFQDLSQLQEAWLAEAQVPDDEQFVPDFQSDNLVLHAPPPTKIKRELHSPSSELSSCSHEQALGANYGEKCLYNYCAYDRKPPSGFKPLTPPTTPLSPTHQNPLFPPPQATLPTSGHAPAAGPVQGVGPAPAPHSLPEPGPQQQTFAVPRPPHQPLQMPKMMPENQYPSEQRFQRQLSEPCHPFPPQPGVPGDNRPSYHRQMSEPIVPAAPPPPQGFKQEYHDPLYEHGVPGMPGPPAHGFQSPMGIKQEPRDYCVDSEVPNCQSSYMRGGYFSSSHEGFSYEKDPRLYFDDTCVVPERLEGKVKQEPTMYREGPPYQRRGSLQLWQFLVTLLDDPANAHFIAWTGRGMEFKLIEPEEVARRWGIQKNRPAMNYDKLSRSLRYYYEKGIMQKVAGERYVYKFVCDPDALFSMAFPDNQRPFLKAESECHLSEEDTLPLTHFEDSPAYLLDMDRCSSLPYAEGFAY
# In short: as §1
# HSF1 = HSF1 (Homo sapiens, UniProt Q00613 1-529); settings: protein: recombinant; tags: N-terminal GST; chain copies: 3; dsDNA, one strand shown
# Sequence of HSF1 (Q00613 whole entry): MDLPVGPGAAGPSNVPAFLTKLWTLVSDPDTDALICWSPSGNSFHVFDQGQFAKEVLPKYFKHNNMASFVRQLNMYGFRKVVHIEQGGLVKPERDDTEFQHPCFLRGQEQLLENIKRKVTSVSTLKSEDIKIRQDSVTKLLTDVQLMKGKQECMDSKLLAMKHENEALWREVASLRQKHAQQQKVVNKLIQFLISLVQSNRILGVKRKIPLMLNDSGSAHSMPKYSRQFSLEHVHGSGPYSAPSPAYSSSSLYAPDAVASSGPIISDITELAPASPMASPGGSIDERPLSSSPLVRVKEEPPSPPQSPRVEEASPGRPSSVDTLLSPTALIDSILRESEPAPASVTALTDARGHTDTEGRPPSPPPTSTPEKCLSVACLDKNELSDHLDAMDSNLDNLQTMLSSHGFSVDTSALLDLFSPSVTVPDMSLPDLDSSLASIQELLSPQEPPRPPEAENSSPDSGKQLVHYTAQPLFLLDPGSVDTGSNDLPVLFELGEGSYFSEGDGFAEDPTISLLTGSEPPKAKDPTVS
# In short: as §1
# SPIC = target: T2, SPIC (Homo sapiens, UniProt Q8N5J4 1-248); settings: protein: recombinant; tags: N-terminal GST; dsDNA, one strand shown
# T2 sequence: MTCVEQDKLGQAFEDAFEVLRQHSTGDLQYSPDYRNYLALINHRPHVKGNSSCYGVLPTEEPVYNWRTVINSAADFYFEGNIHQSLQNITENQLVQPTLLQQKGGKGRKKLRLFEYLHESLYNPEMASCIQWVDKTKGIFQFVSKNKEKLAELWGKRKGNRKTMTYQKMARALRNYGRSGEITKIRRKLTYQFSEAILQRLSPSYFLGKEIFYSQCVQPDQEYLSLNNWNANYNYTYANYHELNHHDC
# In short: as §1
# ELF4 = ELF4 (Homo sapiens, UniProt Q99607 1-663); settings: protein: recombinant; tags: N-terminal GST; dsDNA, one strand shown
# Sequence of ELF4 (Q99607 whole entry): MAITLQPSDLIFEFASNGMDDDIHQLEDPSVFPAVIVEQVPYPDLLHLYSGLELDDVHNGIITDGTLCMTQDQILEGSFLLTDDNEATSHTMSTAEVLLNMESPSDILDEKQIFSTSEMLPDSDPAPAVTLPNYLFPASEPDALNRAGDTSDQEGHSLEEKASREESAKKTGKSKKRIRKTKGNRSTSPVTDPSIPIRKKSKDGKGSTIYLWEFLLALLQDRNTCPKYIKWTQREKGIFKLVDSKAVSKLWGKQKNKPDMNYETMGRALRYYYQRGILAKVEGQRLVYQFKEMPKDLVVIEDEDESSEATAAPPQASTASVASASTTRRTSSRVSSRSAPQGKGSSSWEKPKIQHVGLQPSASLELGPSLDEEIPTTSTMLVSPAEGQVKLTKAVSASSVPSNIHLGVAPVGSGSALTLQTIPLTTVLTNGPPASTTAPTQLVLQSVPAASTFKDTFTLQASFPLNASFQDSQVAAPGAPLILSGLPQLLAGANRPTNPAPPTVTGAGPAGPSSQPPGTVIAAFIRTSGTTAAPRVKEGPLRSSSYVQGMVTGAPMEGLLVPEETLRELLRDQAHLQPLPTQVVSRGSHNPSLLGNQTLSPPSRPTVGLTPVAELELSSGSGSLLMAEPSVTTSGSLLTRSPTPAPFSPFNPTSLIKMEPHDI
# In short: as §1
# ELK4 = target: T3, ELK4 (Homo sapiens, UniProt P28324-2 1-405); settings: protein: recombinant; tags: N-terminal GST; dsDNA, one strand shown
# T3 sequence: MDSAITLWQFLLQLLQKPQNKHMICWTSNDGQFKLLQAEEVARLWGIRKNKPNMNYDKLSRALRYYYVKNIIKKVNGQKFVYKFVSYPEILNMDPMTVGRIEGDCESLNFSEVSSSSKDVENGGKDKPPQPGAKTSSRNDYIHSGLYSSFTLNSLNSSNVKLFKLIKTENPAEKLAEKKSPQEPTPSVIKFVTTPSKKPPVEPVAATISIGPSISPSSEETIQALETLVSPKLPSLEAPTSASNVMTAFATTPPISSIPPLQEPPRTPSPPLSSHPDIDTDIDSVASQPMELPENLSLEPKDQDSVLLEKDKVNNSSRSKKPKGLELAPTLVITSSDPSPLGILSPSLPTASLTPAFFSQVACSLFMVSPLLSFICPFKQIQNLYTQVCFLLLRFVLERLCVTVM
# In short: as §1
# ETV2 = target: T4, ETV2 (Homo sapiens, UniProt O00321 1-342); settings: protein: recombinant; tags: N-terminal GST; dsDNA, one strand shown
# T4 sequence: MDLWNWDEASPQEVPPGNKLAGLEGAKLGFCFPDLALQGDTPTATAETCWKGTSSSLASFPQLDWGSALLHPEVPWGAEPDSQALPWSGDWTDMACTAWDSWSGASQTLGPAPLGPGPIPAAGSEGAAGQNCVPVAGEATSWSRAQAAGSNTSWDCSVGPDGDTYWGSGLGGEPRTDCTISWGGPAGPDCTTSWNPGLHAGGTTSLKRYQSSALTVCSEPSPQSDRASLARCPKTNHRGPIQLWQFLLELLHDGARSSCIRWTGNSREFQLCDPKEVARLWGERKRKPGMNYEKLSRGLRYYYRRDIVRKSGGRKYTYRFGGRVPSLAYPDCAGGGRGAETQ
# In short: as §1
# ELF3 = target: T5, ELF3 (Homo sapiens, UniProt P78545 1-371); settings: protein: recombinant; tags: N-terminal GST; dsDNA, one strand shown
# T5 sequence: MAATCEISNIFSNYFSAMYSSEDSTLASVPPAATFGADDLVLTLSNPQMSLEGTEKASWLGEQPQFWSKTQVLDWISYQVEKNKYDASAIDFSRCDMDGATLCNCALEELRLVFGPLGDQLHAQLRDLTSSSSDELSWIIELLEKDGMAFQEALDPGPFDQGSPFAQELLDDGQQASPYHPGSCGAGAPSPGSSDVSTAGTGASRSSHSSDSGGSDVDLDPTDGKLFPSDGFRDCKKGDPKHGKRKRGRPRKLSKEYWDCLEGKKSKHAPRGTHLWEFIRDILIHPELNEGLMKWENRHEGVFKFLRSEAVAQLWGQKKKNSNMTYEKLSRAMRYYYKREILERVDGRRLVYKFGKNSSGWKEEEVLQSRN
# In short: as §1
# CRX = CRX (Homo sapiens, UniProt O43186 1-299); settings: protein: recombinant; tags: N-terminal GST; dsDNA, one strand shown
# Sequence of CRX (O43186 whole entry): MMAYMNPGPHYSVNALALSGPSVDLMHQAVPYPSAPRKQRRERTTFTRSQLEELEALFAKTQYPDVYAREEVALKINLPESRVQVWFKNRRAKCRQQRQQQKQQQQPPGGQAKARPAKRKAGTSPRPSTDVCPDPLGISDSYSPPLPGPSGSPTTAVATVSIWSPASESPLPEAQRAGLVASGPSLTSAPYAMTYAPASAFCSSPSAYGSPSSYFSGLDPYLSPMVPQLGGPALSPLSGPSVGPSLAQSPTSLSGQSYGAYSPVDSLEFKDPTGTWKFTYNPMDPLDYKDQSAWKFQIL
# In short: as §1
# ETV1 = ETV1 (Homo sapiens, UniProt P50549 1-477); settings: protein: recombinant; tags: N-terminal GST; dsDNA, one strand shown
# Sequence of ETV1 (P50549 whole entry): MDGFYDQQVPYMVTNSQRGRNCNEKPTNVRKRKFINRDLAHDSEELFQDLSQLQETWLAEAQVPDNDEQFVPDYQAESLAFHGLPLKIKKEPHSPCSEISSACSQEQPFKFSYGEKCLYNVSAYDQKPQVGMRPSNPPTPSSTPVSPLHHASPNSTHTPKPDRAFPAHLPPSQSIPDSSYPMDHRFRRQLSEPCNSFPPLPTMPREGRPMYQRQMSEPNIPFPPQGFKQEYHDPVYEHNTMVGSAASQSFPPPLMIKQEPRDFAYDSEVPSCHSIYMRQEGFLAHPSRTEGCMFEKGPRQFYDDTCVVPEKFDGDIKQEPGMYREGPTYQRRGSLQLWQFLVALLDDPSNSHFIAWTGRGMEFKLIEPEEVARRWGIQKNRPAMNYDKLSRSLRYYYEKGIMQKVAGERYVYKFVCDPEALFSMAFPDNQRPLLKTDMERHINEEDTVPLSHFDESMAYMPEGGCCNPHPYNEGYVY
# In short: as §1
# ERF = target: T6, ERF (Homo sapiens, UniProt P50548 1-548); settings: protein: recombinant; tags: N-terminal GST; dsDNA, one strand shown
# T6 sequence: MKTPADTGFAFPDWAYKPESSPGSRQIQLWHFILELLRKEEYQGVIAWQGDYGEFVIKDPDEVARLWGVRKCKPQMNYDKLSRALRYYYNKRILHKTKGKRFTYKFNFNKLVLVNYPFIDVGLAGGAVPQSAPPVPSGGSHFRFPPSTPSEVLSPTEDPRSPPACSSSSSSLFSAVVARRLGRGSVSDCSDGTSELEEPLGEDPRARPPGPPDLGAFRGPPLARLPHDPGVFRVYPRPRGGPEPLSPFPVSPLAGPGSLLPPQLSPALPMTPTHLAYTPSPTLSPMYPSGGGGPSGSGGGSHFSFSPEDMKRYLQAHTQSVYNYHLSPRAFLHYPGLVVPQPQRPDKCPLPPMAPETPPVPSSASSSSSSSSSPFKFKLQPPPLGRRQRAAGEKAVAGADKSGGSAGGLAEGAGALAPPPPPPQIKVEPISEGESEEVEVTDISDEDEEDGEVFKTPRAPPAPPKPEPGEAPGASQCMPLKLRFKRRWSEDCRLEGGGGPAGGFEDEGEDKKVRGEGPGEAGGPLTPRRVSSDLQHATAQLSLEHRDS
# In short: as §1
# ETV3L = target: T7, ETV3L (Homo sapiens, UniProt Q6ZN32 1-361); settings: protein: recombinant; tags: N-terminal GST; dsDNA, one strand shown
# T7 sequence: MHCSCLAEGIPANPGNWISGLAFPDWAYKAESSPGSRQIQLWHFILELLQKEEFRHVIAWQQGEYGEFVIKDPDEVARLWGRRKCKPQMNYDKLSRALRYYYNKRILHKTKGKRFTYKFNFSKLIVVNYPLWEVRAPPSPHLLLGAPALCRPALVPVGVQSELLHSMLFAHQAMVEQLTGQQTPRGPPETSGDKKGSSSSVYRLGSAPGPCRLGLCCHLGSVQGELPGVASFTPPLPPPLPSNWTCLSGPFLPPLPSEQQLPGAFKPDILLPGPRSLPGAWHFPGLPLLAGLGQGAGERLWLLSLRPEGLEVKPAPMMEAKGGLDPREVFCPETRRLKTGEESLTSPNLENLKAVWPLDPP
# In short: as §1
# ETS2 = target: T8, ETS2 (Homo sapiens, UniProt P15036 1-469); settings: protein: recombinant; tags: N-terminal GST; dsDNA, one strand shown
# T8 sequence: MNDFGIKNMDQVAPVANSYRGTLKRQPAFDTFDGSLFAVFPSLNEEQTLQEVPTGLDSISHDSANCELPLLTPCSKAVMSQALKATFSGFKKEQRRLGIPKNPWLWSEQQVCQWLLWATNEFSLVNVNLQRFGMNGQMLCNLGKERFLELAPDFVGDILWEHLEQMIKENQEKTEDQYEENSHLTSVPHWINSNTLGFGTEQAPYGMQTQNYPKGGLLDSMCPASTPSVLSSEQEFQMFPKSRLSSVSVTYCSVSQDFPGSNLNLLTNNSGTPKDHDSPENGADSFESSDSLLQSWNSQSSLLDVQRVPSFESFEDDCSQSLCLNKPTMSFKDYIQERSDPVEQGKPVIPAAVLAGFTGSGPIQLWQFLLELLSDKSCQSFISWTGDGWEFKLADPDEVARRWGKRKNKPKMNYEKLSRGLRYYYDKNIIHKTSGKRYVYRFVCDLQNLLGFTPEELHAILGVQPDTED
# In short: as §1
# SPDEF = target: T9, SPDEF (Homo sapiens, UniProt O95238 1-335); settings: protein: recombinant; tags: N-terminal GST; dsDNA, one strand shown
# T9 sequence: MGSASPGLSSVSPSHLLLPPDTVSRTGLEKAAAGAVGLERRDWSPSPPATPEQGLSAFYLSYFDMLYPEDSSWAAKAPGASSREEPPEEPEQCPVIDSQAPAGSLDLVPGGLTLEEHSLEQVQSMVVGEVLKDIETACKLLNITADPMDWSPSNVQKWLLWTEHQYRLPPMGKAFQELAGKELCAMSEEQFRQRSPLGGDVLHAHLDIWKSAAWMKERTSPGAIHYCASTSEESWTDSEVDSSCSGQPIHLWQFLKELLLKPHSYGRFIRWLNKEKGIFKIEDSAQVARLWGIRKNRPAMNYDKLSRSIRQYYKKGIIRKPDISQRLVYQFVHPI
# In short: as §1
# ETV7 = target: T10, ETV7 (Homo sapiens, UniProt Q9Y603 1-341); settings: protein: recombinant; tags: N-terminal GST; dsDNA, one strand shown
# T10 sequence: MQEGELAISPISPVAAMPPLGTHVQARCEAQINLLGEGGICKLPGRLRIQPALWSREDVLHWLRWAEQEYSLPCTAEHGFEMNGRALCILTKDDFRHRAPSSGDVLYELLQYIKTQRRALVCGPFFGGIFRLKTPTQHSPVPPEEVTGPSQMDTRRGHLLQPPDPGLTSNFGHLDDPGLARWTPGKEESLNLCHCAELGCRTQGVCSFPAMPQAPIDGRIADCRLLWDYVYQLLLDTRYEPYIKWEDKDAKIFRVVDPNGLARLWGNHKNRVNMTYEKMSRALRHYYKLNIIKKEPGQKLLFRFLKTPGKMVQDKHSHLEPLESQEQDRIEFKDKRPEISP
# In short: as §1
# ELF5 = target: T11, ELF5 (Homo sapiens, UniProt Q9UKW6-2 1-255); settings: protein: recombinant; tags: N-terminal GST; dsDNA, one strand shown
# T11 sequence: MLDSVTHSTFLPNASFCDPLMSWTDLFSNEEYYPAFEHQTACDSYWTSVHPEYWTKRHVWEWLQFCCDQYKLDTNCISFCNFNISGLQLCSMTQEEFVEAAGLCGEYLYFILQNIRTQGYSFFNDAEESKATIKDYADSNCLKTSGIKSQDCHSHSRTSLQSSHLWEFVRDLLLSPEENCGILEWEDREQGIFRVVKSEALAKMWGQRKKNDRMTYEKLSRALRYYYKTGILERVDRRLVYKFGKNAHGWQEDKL
# In short: as §1
# ETV3 = target: T12, ETV3 (Homo sapiens, UniProt P41162-2 1-143); settings: protein: recombinant; tags: N-terminal GST; dsDNA, one strand shown
# T12 sequence: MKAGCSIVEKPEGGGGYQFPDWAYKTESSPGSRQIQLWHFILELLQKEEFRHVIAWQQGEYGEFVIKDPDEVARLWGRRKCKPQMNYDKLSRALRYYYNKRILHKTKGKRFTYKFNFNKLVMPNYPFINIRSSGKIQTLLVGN
# In short: as §1
# ETV6 = ETV6 (Homo sapiens, UniProt P41212 1-452); settings: protein: recombinant; tags: N-terminal GST; dsDNA, one strand shown
# Sequence of ETV6 (P41212 whole entry): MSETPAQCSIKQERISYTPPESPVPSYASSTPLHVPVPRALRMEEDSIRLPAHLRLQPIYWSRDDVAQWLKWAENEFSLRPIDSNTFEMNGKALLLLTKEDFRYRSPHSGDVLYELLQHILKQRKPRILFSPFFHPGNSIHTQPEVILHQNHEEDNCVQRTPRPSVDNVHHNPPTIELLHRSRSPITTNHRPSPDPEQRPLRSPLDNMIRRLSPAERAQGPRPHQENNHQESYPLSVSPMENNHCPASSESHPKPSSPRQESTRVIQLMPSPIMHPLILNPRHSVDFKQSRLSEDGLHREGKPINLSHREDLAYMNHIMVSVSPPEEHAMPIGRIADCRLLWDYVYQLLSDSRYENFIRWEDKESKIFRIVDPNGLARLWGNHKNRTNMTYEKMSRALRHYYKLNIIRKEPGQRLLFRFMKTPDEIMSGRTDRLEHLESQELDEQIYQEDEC
# In short: as §1
sequence,measurement,setting,value
ACCCTT,binding signal,FEV,"1.21 fold enrichment (6-mer frequency, TF over GST control)"
same,binding signal,ETV5,"1.25 fold enrichment (6-mer frequency, TF over GST control)"
same,binding signal,HSF1,"1.09 fold enrichment (6-mer frequency, TF over GST control)"
same,binding signal,SPIC,"1.02 fold enrichment (6-mer frequency, TF over GST control)"
same,binding signal,ELF4,"1.26 fold enrichment (6-mer frequency, TF over GST control)"
same,binding signal,ELK4,"1.08 fold enrichment (6-mer frequency, TF over GST control)"
same,binding signal,ETV2,"1.33 fold enrichment (6-mer frequency, TF over GST control)"
same,binding signal,ELF3,"1.23 fold enrichment (6-mer frequency, TF over GST control)"
same,binding signal,CRX,"1.15 fold enrichment (6-mer frequency, TF over GST control)"
same,binding signal,ETV1,"1.18 fold enrichment (6-mer frequency, TF over GST control)"
same,binding signal,ERF,"1.2 fold enrichment (6-mer frequency, TF over GST control)"
same,binding signal,ETV3L,"1.21 fold enrichment (6-mer frequency, TF over GST control)"
same,binding signal,ETS2,"1.1 fold enrichment (6-mer frequency, TF over GST control)"
same,binding signal,SPDEF,"1.2 fold enrichment (6-mer frequency, TF over GST control)"
same,binding signal,ETV7,"1.1 fold enrichment (6-mer frequency, TF over GST control)"
same,binding signal,ELF5,"1.19 fold enrichment (6-mer frequency, TF over GST control)"
same,binding signal,ETV3,"1.19 fold enrichment (6-mer frequency, TF over GST control)"
same,binding signal,ETV6,"1.15 fold enrichment (6-mer frequency, TF over GST control)"
